B2AR arrestin – beta2AR (human) beta-arrestin recruitment activity | P07550 | beta-arrestin recruitment to beta2AR, cell-based reporter | Potency, µM (top dose mostly 46.1 µM), for inactives: at the highest dose activation, usual class: activators | hit rate 0.02% among 330,000;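 further: potency means the concentration at half of the fitted maximal effect; 0% = DMSO controls and full agonism = EC100 isoproterenol or metaproterenol; nearly all actives have a fitted effect of over 65% in size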
PKM2 activator – PKM2 (human) enzyme activation; P14618; purified PKM2, Kinase-Glo ATP luminescence, activation; response scale: 0% is enzyme alone, no compound; Potency, µM (doses to about 57.5 µM), for the others: top-dose activation, most hits filed as activators; hit rate 0.34% among 260,000; AID 1631; further: potency means the concentration at half of the fitted maximal effect; on the % scale 0 is the no-effect control and ±100 the full control effect; nearly all actives have a fitted effect of over 55% in size
Target sequence (P14618 whole entry, looked up): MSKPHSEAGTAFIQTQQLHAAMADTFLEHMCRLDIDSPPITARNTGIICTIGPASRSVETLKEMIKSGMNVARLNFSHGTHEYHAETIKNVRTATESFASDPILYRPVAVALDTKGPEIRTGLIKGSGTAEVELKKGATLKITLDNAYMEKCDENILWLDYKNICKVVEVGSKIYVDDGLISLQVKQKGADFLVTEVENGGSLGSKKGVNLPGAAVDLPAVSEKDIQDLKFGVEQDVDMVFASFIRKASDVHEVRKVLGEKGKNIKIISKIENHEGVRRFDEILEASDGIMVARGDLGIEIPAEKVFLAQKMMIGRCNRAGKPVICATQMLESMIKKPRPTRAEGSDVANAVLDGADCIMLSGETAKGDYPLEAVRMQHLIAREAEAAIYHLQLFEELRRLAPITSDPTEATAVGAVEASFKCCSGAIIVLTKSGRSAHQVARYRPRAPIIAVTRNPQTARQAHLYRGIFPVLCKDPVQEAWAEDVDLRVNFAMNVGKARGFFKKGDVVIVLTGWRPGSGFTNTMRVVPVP
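Purified hPK-M2 (>95%) run at intermediate activity with 0.1 mM ADP and 0.5 mM PEP in 50 mM imidazole pH 7.2, KCl, MgCl2; 1 h room temperature. ATP formed read by Kinase-Glo luminescence; normalized to uninhibited and no-enzyme controls.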
IL2 activator – activators of IL-2 | hit rate 0.065% among 360,000 | activation, % (series mostly up to about 46 µM) | IL-2 activation reporter assay, cell-based qHTS; stimulated with anti-CD3/CD4/CD28 beads; in transgenic mouse T cells | AID 652025; in the data active means activation above about 50%; inconclusive means mostly about 30% to 49%; further: 0% is about no effect
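Unstimulated transgenic mouse T cells, 750 per well, received compound and, after 60 minutes, anti-CD3/anti-CD4 bead plus anti-CD28 stimulation. EGFP and DsRed were quantified after 18 hours.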
Epigenetic reg – derepresses silenced GFP reporter in murine cells; murine LDR cells, GFP reporter derepression, 30 h; Potency, µM (highest dose often 53.9 µM), for the others: at the top dose GFP activation, actives largely listed as activators; hit rate 0.2% among 280,000; AID 1865; further: potency means the concentration at half of the fitted maximal effect; % of control where 0% means no effect; nearly all actives have a fitted effect of over 60% in size
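Reporter derepression read as number of fluorescent GFP-positive objects, 20-120 um in size, counted by laser-scanning cytometer. Mouse LDR line with an epigenetically silenced CMV-GFP locus; compound incubation 30 h, 37 C.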
PINK1 modulator – modulators of PINK1 expression | AID 624263 | hit rate 0.2% among 410,000 | Potency, µM (highest dose often 76.6 µM), inactives show top-dose activation (PINK1 increase), most hits filed as activators | PINK1 immunofluorescence, high-content cytometry, 24 h; active means well fitted activation curve with a large enough effect; inconclusive means small, poorly fitted or top-dose-only effect; cell line not stated here; further: potency means the concentration at half of the fitted maximal effect; % of control where 0% means no effect; nearly all actives have a fitted effect of over 65% in size
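Cells are seeded, rested 12 hours, then given compound at five concentrations or DMSO for 24 hours. After fixation, blocking and antibody staining, PINK1 amount and mitochondrial localization are scored; CCCP serves as control.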
Starred values were filed as active, the others as inactive; ? = inconclusive; . = not tested or not shown; [ ] = dose if it differs, or a comment. Sampled rows, rich in hits. Any-hit rate of the full collection: about 0.58%. Unless noted, the call rests on the fitted dose curve; in most records, active means well fitted curve in the direction sought with a large enough effect; inconclusive means small, poorly fitted or top-dose-only effect, or another doubt; inactive means no such curve, though single readings can be large; an effect the other way counts as inactive or inconclusive.

SMILES | B2AR arrestin | PKM2 activator | IL2 activator | Epigenetic reg | PINK1 modulator
O=C(c1ccc(NS(=O)(=O)c2cccs2)cc1)N1CCCCC1 | 0% | 0% | -2 | 2% | 1%
O=C1CC(N(CCc2ccccc2)C(=S)Nc2ccccc2)C(=O)N1c1ccccc1 (centres undefined) | 5% | 11% | -1 | 1% | 25µM*
COC(=O)Cn1c(C)c(/C=C/c2cc[n+](C)cc2)c2ccccc21 | 0% | 7%[11.5 µM] | 222* | . | 0%
O=C(Nc1ccc(OC(F)F)cc1)c1nc(S(=O)(=O)Cc2ccccc2F)ncc1Cl | . | . | . | . | 0%
COc1cc(NS(=O)(=O)c2cc3[nH]c(=O)c(=O)[nH]c3cc2C)cc(OC)c1OC | 0% | 7.1µM* | 2 | . | 0%
O=C(CSc1nc2ccccc2c(=O)n1Cc1ccco1)NCc1ccccc1 | . | . | 2 | . | 21%[38.3 µM]
O=C(NNc1ccccc1[N+](=O)[O-])Nc1ccc(Cl)c(Cl)c1 | -1% | -1% | -4 | 1% | ?
COc1ccc(C(C(=O)NC2CCCC2)N(C(=O)c2snc(-c3ccc(F)cc3)c2N)c2ccccc2)cc1 (centres undefined) | -1% | -2% | 1 | 0% | 13µM*
CCN1CCS/C1=C/C=C/C1=[N+](CC)CCS1 | 0% | 6% | -3 | -2% | 16µM*
COc1ccc(/C=N/Nc2nnc(-c3ncc[nH]3)c3ccccc23)cc1 | 0% | 8% | -1 | 1% | 8%
Cc1ccc(S(=O)(=O)N2CCN(C(=O)CCN3C(=O)c4ccccc4C3=O)CC2)cc1C | -1% | 5.6µM* | -2 | -2% | -2%
Cc1cc(C)c2cc(C(O)c3nnnn3Cc3ccccc3)c(=O)[nH]c2c1 (centres undefined) | -1% | 13µM* | -1 | 0% | -1%[38.3 µM]
Cc1nc(NCc2c(C)nn(C)c2Cl)sc1-c1ccn(CC2COc3ccccc3O2)n1 (centres undefined) | . | . | . | . | -1%
N#C/C(=C/c1ccc(N2CCCCC2)cc1)c1cccc(F)c1 | 0% | -7% | 0 | 2% | ?
COc1ccc2c(c1OC)C(=O)N(c1cccc(C(F)(F)F)c1)C2 | 0% | -1% | -1 | 0% | 3.2µM*
CCOC(=O)/C(C(N)=NCCCO)=C(/O)c1ccccc1 | -1% | -1% | -1 | 0% | 14µM*
COc1ccc(NC(=O)c2cccc([N+](=O)[O-])c2)cc1 | 0% | -2% | -3 | 4% | 1%
COc1cc2nc(N(C)C)c(CNCc3cccc4ccccc34)cc2c(OC)c1OC | . | . | . | . | 0%
CCCCn1c(SCN2C(=O)c3ccccc3C2=O)nc2cc(S(N)(=O)=O)ccc21 | -1% | 16µM* | 1 | -1% | 1%
N#CCCN1CCN(S(=O)(=O)c2ccc3c(c2)OCCCO3)CC1 | 0% | ? | -1 | -2% | 1%
Cn1c2ccccc2c2nnc(SCC(=O)Nc3cccc(C(=O)O)c3)nc21 | 4% | . | 1 | . | -2%
COc1ccc(S(=O)(=O)N2CCC(n3cnc4cc(C(F)(F)F)ccc43)CC2)cc1 | 0% | 18% | 1 | -1% | 0%
O=C1Nc2ccccc2Oc2cc([N+](=O)[O-])cc(Oc3ccccc3)c21 | 3% | 4% | 0 | ? | 15%
COCC(=O)Nc1cc(C(=O)N2CCc3sccc3C2)c2c(c1)nc(-c1ccncc1)n2C | . | . | . | . | 1%
COc1ccc(-c2cc(C(F)(F)F)c3c(n2)sc2c(O)cc(=O)[nH]c23)c(OC)c1 | 3% | 2% | 2 | 11µM* | -1%
N#C/C(=C\Nc1ccc2c(c1)OCCO2)c1nc(-c2ccccc2)cs1 | -1% | 2% | 2 | 14% | 7%
Cc1c(C(=O)NCc2cccc(F)c2)sc2ncnc(NCC3CCCO3)c12 (centres undefined) | . | . | . | . | 0%
COc1cc(O)ccc1CN1CCc2nnc(C(C)NC(=O)c3cc(F)ccc3F)n2CC1 (centres undefined) | . | . | . | . | 0%
CCN(Cc1ccccc1)S(=O)(=O)c1ccc(S(=O)(=O)N(Cc2ccccn2)Cc2ccco2)cc1 | 0% | 5% | 0 | 0% | 11µM*
Cc1ccc(-c2cc(C(=O)NCc3cnn(C)c3)c3cc(Br)ccc3n2)cc1 | 0% | 0% | -1 | 9% | ?

High-throughput results as filed in PubChem BioAssay.
